Assay outcomes (PubChem)
Rows were chosen to be rich in hits. Some 3.6% of all compounds tested hit in one or more screens of this group.
Myeloid diff 2: promotes myeloid progenitor differentiation; ER-HoxA9 myeloid progenitors, lysozyme-GFP differentiation, flow cytometry; calls only at 10 µM; actives 1% (n = 360,000);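 active means normalized GFP-positive differentiation at or above the plate's own cutoff, the solvent-only control mean plus 3 SD; inconclusive means no clear call, values can overlap the other calls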;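 further: cells exposed to compound for four days before flow analysis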
NadD inh: blocks S. aureus nicotinate mononucleotide adenylyltransferase; purified NadD enzyme, colorimetric absorbance read-out; actives 0.78% (n = 360,000); inhibition, % at 20 µM; in the data active means inhibition above about 26%
CRFBP-R2 block: CRF-BP/CRF-R2 complex antagonism. HEK293 CRF-R2/CRF-BP, CRF-induced calcium fluorescence. inhibition, % at 11.8 µM. actives 0.59% (n = 350,000);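 active means inhibition of the ligand-induced calcium signal above about 50% at the single tested concentration, limit read from the data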
CendR NRP1 mod: NRP-1/CendR interaction modulation | FAM-RPARPAR peptide binding to NRP-1, fluorescence polarization | inhibition, % at 25 µM | actives 0.85% (n = 360,000) | AID 602438;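 active means inhibition or corrected inhibition above about 18%, plus a signal ratio from 0.5 to 1.5, limit read from the data, passing the limit was not always enough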
Target sequence (O14786 whole entry, looked up): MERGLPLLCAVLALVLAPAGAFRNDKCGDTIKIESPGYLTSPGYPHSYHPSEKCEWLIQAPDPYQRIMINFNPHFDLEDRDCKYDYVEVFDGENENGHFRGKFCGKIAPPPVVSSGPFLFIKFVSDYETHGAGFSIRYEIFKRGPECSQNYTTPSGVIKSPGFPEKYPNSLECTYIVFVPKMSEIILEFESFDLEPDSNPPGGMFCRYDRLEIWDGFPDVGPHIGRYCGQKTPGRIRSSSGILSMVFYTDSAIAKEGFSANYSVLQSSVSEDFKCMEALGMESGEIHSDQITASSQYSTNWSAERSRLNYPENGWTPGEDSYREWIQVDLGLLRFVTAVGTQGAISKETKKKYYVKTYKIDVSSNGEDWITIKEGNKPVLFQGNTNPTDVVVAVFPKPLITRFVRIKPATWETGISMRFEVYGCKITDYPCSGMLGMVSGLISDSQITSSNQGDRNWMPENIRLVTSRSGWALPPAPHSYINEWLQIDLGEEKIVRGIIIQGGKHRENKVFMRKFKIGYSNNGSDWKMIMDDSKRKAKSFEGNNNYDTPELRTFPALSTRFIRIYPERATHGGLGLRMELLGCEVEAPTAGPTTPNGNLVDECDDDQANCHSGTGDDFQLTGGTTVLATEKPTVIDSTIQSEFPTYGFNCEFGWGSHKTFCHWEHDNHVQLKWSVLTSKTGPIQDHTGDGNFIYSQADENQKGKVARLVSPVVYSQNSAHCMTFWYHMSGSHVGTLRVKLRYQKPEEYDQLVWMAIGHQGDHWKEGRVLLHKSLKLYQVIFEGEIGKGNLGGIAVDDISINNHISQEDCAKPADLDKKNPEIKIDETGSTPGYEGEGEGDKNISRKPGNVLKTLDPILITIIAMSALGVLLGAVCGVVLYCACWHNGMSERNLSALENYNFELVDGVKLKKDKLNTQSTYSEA
FAS-TE inh: inhibitors of human fatty acid synthase thioesterase domain. P49327. recombinant FAS-TE, OMFH fluorogenic substrate, fluorescence endpoint. inhibition, % at 15 µM. actives 0.67% (n = 360,000);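 active means compounds whose normalised, plate-corrected inhibition of enzyme fluorescence in the single-dose primary screen is 50% or more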;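 further: 0% = DMSO with enzyme and 100% = substrate without enzyme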
FAS-TE conf: FAS thioesterase (human) inhibition, confirmation | shares compounds with FAS-TE inh | recombinant FAS-TE, OMFH fluorogenic substrate, fluorescence | inhibition, % at 15 µM | actives 45% (n = 2,300);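 active means compounds inhibiting the enzyme by at least 50% at 15 µM in any one of the replicates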;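 further: 0% = enzyme with DMSO only and 100% = wells lacking enzyme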
* marks the source's active call; other numbers are inactive results; i = inactive; ? = inconclusive; nt = not tested or not shown; + = active, no number.

SMILES	Myeloid diff 2	NadD inh	CRFBP-R2 block	CendR NRP1 mod	FAS-TE inh	FAS-TE conf
Cc1cccc(C)c1-n1nnnc1C(c1ccccc1OC(F)(F)F)N1CCC(n2c(=O)[nH]c3ccccc32)CC1 (configuration not stated)	i	18	nt	-8	54*	22
CN(C)C(=O)Oc1ccc(C(=O)c2ccccc2)cc1	i	-6	17	5	-5	nt
CCCCn1nnnc1C(c1cccc2ccccc12)N1CCC2(CC1)C(=O)NCN2c1ccccc1 (configuration not stated)	i	14	nt	4	22	nt
CC(C)n1c(=O)c(C=Nc2ccc(S(N)(=O)=O)cc2)c(O)n(Cc2ccco2)c1=O	i	4	6	-7	-8	nt
CCC1(CCC(C)C)C(=O)NC(=O)N(c2ccccc2)C1=O (configuration not stated)	i	9	nt	-5	-1	nt
COc1ccc(OCC(=O)N2CCCC(N3CCN(c4ccccc4C)CC3)C2)cc1 (configuration not stated)	i	-6	4	11	5	nt
COc1ccc(-n2nnnc2C(c2cccc3ccccc23)N2CCC3(CC2)C(=O)NCN3c2ccccc2)cc1 (configuration not stated)	i	24	nt	0	84*	16
COc1ccc(-n2nnnc2C(c2cccc(OC)c2OC)N2CCC(n3c(=O)[nH]c4ccccc43)CC2)cc1 (configuration not stated)	i	10	nt	5	31	nt
CC(C)n1c(=O)c(C=Nc2cccc([N+](=O)[O-])c2)c(O)n(CCc2ccccc2)c1=O	i	0	-58	-7	57*	18
CCOC(=O)[C@]12Cc3cc(OC)ccc3[C@H]1N(C1CCCCC1)C(=O)c1ccccc12	?	8	nt	12	77*	72*
CCOC(=O)[C@]12Cc3cc(OC)ccc3[C@H]1N(C)C(=O)c1ccccc12	i	-3	nt	-7	-6	nt
CC(C)(C)n1nnnc1C(c1cccc2ccccc12)N1CCC2(CC1)C(=O)NCN2c1ccccc1 (configuration not stated)	i	17	nt	8	77*	19
Fc1ccc(CNCCc2ccc3c(c2)OCO3)cc1	i	-6	8	-2	-2	nt
CC(Cc1ccccc1)N1Cc2ccccc2C1 (configuration not stated)	i	-1	8	-6	-5	nt
COc1cccc(C(c2nnnn2-c2ccc3c(c2)OCCO3)N2CCC(n3c(=O)[nH]c4ccccc43)CC2)c1OC (configuration not stated)	+	14	nt	8	72*	0
Nc1cccc2c1Cc1cc([N+](=O)[O-])ccc1-2	i	1	-86	-2	1	nt
COc1ccc(C(c2nnnn2-c2c(C)cccc2C)N2CCC3(CC2)C(=O)NCN3c2ccccc2)cc1 (configuration not stated)	i	8	nt	11	50*	27
Cc1[nH]n(-c2ccccc2)c(=O)c1C(c1ccc([N+](=O)[O-])cc1)c1c(C)[nH]n(-c2ccccc2)c1=O	i	24	29	0	85*	79*
NS(=O)(=O)c1ccc(-c2ccc(C=C3C(=O)NC(=O)NC3=O)o2)cc1	i	2	-5	-36	-12	nt
O=C(Nc1nccs1)c1c(O)c2c(n(Cc3ccco3)c1=O)CCCC2	i	4	-10	3	24	nt
Cc1ccccc1-c1ccc2c(c1)C1c3c(-c4ccccc4)nnn3-c3ccccc3C(=O)N1CC2 (configuration not stated)	i	27	nt	-20	79*	13
CCCOC(=O)c1ccccc1C(=O)OCCC	i	8	10	7	0	nt
COC(=O)C1=C(c2c(C)noc2C)C[C@@H]2CC[C@H]1N2C(=O)N1CCc2cc(OC)c(OC)cc2C1	i	-1	2	4	-11	nt
O=C(N/N=C/c1c(O)n(C2CCCCC2)c(=S)[nH]c1=O)c1ccccc1O	i	8	35	-16	55*	42*
O=C1NCN(c2ccccc2)C12CCN(C(c1cc3ccccc3o1)c1nnnn1-c1ccc3c(c1)OCCO3)CC2 (configuration not stated)	i	20	nt	4	74*	21
SMILES	Myeloid diff 2	NadD inh	CRFBP-R2 block	CendR NRP1 mod	FAS-TE inh	FAS-TE conf
N#CC1c2ccccc2-n2nncc2CN1C(=O)c1ccccc1F (configuration not stated)	i	-3	nt	10	-11	nt
O=[N+]([O-])c1ccc(NCc2ccc(Cl)cc2)c2ccncc12	i	5	13	2	73*	58*
CNC(=O)Oc1cccc(-c2cn3cc(OC(=O)NC)ccc3n2)c1	i	6	-16	-7	-6	nt
CCOC(=O)[C@]12Cc3cc(Cl)ccc3[C@H]1N(C1CCCCC1)C(=O)c1ccccc12	?	8	nt	11	77*	71*
O=C1NCN(c2ccccc2)C12CCN(C(c1cccs1)c1nnnn1-c1ccc3c(c1)OCCO3)CC2 (configuration not stated)	i	14	nt	21	62*	22
CCCCn1c(NS(=O)(=O)c2ccccc2)c(C(=O)OCC)c2nc3ccccc3nc21	i	16	-11	-7	9	nt
COC(=O)C1=C(c2c(C)noc2C)C[C@@H]2CC[C@H]1N2C(=O)NCCCOC(C)C	i	-2	8	-1	-15	nt
Cc1cccc(C)c1-n1nnnc1C(c1cc2ccccc2o1)N1CCC(n2c(=O)[nH]c3ccccc32)CC1 (configuration not stated)	i	25	nt	7	81*	-2
O=c1[nH]c2ccccc2n1C1CCN(C(c2cccs2)c2nnnn2-c2ccc3c(c2)OCCO3)CC1 (configuration not stated)	?	16	nt	3	63*	15
COc1ccc(C(c2nnnn2-c2c(C)cccc2C)N2CCC(n3c(=O)[nH]c4ccccc43)CC2)cc1 (configuration not stated)	i	17	nt	-1	62*	35*
O=C1c2ccccc2-n2nncc2C2c3cc(Br)ccc3CCN12 (configuration not stated)	i	-5	nt	8	-2	nt
Cc1[nH]c2ccccc2c1CCN	i	0	-5	-8	-6	nt
